From PubChem BioAssay (NCATS) come the findings set out here.

The nature of assay [1]: qHTS assay for small molecule antagonists of peroxisome proliferator-activated receptor delta signaling (AID 588535; active means well fitted inhibition curve with a large enough effect in the signal ratio, with a control signal flat, not every such curve was filed as active; the % refers to the signal ratio;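 on max response: cells co-treated with a PPAR-delta agonist as stimulator during compound exposure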). The following applies: HEK293T PPARd-UAS-bla, beta-lactamase FRET ratio, 18 h; 460 nm channel. The method in brief:
(§1)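 GeneBLAzer PPAR-delta-UAS-bla HEK293T cells in medium with 2% charcoal/dextran FBS were preincubated 5 hrs at 37 C, then given compounds, incubated 18 hrs at 37 C, and read by CCF4 beta-lactamase fluorescence; IC50 from Hill fits.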
Background: qHTS replaces the single test concentration by a dilution series.

In assay [2] the target is Peroxisome proliferator-activated receptor delta (Homo sapiens) (UniProt Q03181). The description is as above. The method in brief:
as §1

For assay [3], the target named is Peroxisome proliferator-activated receptor gamma (Homo sapiens) (UniProt P37231). Kind of assay: qHTS assay for small molecule agonists of peroxisome proliferator-activated receptor gamma signaling (AID 588536; active means well fitted curve in the direction sought with a large enough effect in the signal ratio, with a control signal flat, not every such curve was filed as active; the % refers to the signal ratio;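 further: 0% = DMSO basal wells and 100% = rosiglitazone at 2 µM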). The method in brief: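 PPAR-gamma-UAS-bla HEK293 cells in medium with 1% charcoal/dextran-treated FBS were exposed to compounds for 16 h at 37 C. Beta-lactamase activity was read with CCF4 substrate (405 nm excitation, 460/530 nm emission).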

The target of assay [4] is Retinoic acid receptor RXR-alpha (Homo sapiens) (UniProt P19793). The assay can be described thus: qHTS assay for small molecule agonists of retinoid X receptor alpha signaling (AID 588544; calls by dose curve;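 further: 0% = DMSO basal wells and 100% = reference agonist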).
Assay [5] deals with Thyroid hormone receptor beta (Homo sapiens) (UniProt P10828). The assay can be described thus: qHTS assay for small molecule agonists of thyroid hormone receptor beta signaling (AID 588545; calls by dose curve;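 further: 0% = DMSO only and 100% = 10 nM T3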). A digest of the protocol:
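TR-UAS-bla GripTite HEK 293 cells (2500/well, medium with 2% charcoal/dextran FBS) were treated in agonist mode for 18 h at 37 C, titrated. Beta-lactamase was read by CCF4 ratio after 2 h; normalized to 10 nM T3 (100%) and DMSO, Hill-fitted for EC50 and efficacy.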

Assay [6] can be described thus: qHTS assay for small molecule antagonists of retinoid X receptor alpha signaling (AID 588546; active means well fitted inhibition curve with a large enough effect in the signal ratio, with a control signal flat, not every such curve was filed as active; the % refers to the signal ratio;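 further: cells stimulated with 9-cis-retinoic acid as agonist; on the % scale 0 is the no-effect control and ±100 the full control effect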). The conditions noted are these: HEK293T RXRa-UAS-bla, beta-lactamase ratio, antagonist mode; measured here: W530 green channel, cytotoxicity proxy. A digest of the protocol: (§2)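 Beta-lactamase reporter inhibition, read as CCF4 fluorescence ratio (ex 405, em 460/530 nm) after 2 h at RT. HEK293T UAS-bla cells, 2500/well, were stimulated with 9-cis-RA at 500 or 100 nM final alongside test compound for 18 h at 37 C.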

Assay [7] has as its target Thyroid hormone receptor beta (Homo sapiens) (UniProt P10828). The assay can be described thus: qHTS assay for small molecule antagonists of thyroid hormone receptor beta signaling (AID 588547; active means well fitted inhibition curve with a large enough effect in the signal ratio, with a control signal flat, not every such curve was filed as active; the % refers to the signal ratio;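 further: cells stimulated with 0.4 nM T3 agonist during compound exposure; series mostly up to about 77 µM; on the % scale 0 is the no-effect control and ±100 the full control effect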). The conditions noted are these: TR-UAS-bla HEK293, beta-lactamase ratio, antagonist mode, 18 h. The method in brief:
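TR-UAS-bla GripTite HEK293 cells in 2% charcoal/dextran FBS medium were preincubated 4 h at 37 C, given compound (0.59 nM to 92 uM) plus 0.4 nM T3 (final) for 18 h, then CCF4 for 2 h at RT; Hill fit gave IC50.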

The nature of assay [8]: qHTS assay for small molecule activators of the p53 signaling pathway (AID 651743; active means well fitted activation curve with a large enough effect in the signal ratio, not every such curve was filed as active; the % refers to the signal ratio; further: potency means the concentration at half of the fitted maximal effect; on activation: series mostly up to about 92 µM; % of control where 0% means no effect). The conditions noted are these: HCT-116 p53RE-bla, beta-lactamase FRET ratio, 16 h; activation: stronger effect = higher value. The method in brief: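 p53RE-bla HCT-116 cells with a stably integrated beta-lactamase reporter under p53 response elements were plated, rested 5 hours at 37 C/5% CO2, then exposed to compounds in DMSO for 16 hours at 37 C. LiveBLAzer B/G FRET substrate was read after 2 hours at room temperature.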

Assay [9] is described as follows: qHTS assay for environmental chemicals that activate the Aryl hydrocarbon Receptor (AhR) signaling pathway (AID 651777). Further: nearly all actives have a fitted effect of over 15% in size. Further: potency means the concentration at half of the fitted maximal effect. On activation: % of control where 0% means no effect. The conditions noted are these: 1A2-DRE human hepatoma cells, luciferase, 24 h; activation: stronger effect = higher value. A digest of the protocol: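 Luminescence (One-Glo, 30 min, room temperature) reports AhR-driven luciferase in stably transfected human hepatoma cells bearing DRE and CYP1A2 promoter. Cells (1,200/well) were treated with compound for 24 hr at 37 C in qHTS format.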

Assay [10] addresses Peroxisome proliferator-activated receptor alpha (Homo sapiens) (UniProt Q07869). The assay can be described thus: qHTS assay for small molecule agonists of the peroxisome proliferator-activated receptor alpha (PPARalpha) signaling pathway (AID 651778). Further: % of control where 0% means no effect. The following applies: PathHunter PPARalpha complementation, chemiluminescence, 6 h; max response: stronger effect = higher value. The method in brief:
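Cells plated at 2,000/well and held overnight at 37 C, 5% CO2, then compound added by pin tool for 6 hr; after PathHunter detection reagent and 60 min at room temperature, chemiluminescence from enzyme complementation was read.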

Assay [11] in a line: qHTS assay for small molecule agonists of the antioxidant response element (ARE) signaling pathway measured by Nrf2-dependant transcriptional activity (AID 720636; active means well fitted curve in the direction sought with a large enough effect in the repeat runs; an effect the other way counts as inactive or inconclusive; further: % of control where 0% means no effect). A digest of the protocol:
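Nrf2-dependent transcription read as ONE-Glo luciferase signal from ARE-luc HepG2 reporter cells after 16 hr compound treatment at 37 C, 5% CO2, in assay medium with 1% dialyzed FBS.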

Assay [12] in a line: qHTS assay for small molecule agonists of the antioxidant response element (ARE) signaling pathway measured by Nrf2-dependant transcriptional activity - cell viability counter screen (AID 720653; active means well fitted curve in the direction sought with a large enough effect in the repeat runs; an effect the other way counts as inactive or inconclusive; further: on the % scale 0 is the no-effect control and ±100 the full control effect). The conditions noted are these: ARE-bla HepG2 viability, CellTiter-Glo ATP luminescence, 16 h; max response: stronger effect = lower value. A digest of the protocol:
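ARE-bla HepG2 cells (2,000/well) rested 5 hrs at 37C/5% CO2, then exposed to compounds in DMSO for 16 hrs. Viability was read in the same wells as intracellular ATP by luminescence, 30 min at room temperature after reagent addition.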

Assay [13] is described as follows: qHTS assay for cell viability of HEK293 cells (AID 743288). Further: on the % scale 0 is the no-effect control and ±100 the full control effect; nearly all actives have a fitted effect of over 50% in size. The following applies: ATP luminescence (CellTiter-Glo), 18 h; max response: stronger effect = lower value. A digest of the protocol: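 Parental HEK293 cells were seeded at 2,000 cells/well, rested at least 5 h at 37 C, then exposed to compounds in DMSO for 18 h at 37 C. Viability was read as ATP-dependent luciferase luminescence after 30 min at room temperature.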

Assay [14] addresses Nuclear receptor subfamily 1 group I member 2 (Rattus norvegicus) (UniProt Q9R1A7). Kind of assay: qHTS assay for small molecule activators of the rat pregnane X receptor (rPXR) signaling pathway (AID 651751; call rule not given here; further: 0% is about no effect). The conditions noted are these: rPXR reporter cells, luciferase (One-Glo), 24 h.
In assay [15] the target is Peroxisome proliferator-activated receptor delta (Homo sapiens) (UniProt Q03181). The assay can be described thus: qHTS assay for small molecule agonists of peroxisome proliferator-activated receptor delta signaling (AID 588534; calls by dose curve;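 further: 0% = DMSO basal wells and 100% = positive control agonist at 10 µM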). A digest of the protocol:
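Cell-based beta-lactamase reporter assay run in agonist mode: cells seeded and incubated 5 hrs at 37 C, compounds added and incubated 18 hrs at 37 C. CCF4 dye fluorescence read after 2 hrs at RT; EC50 and efficacy from Hill fits.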

For assay [16], the target named is Retinoic acid receptor RXR-alpha (Homo sapiens) (UniProt P19793). Kind of assay: qHTS assay for small molecule antagonists of retinoid X receptor alpha signaling (AID 588546).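 Further: cells stimulated with 9-cis-retinoic acid as agonist; on the % scale 0 is the no-effect control and ±100 the full control effect.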 The following applies: HEK293T RXRa-UAS-bla, beta-lactamase ratio, antagonist mode. The method in brief:
as §2

The nature of assay [17]: qHTS assay for cell viability of the p53RE-bla HCT-116 cell line (AID 743292). Further: on the % scale 0 is the no-effect control and ±100 the full control effect; nearly all actives have a fitted effect of over 55% in size. The method in brief: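 ATP-based luminescent viability (CellTiter-Glo, 30 min RT) after 16 h compound treatment at 37 C of p53RE-bla HCT-116 cells, seeded at 4,000 cells/well and rested 5 h before dosing.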
For assay [18], the target named is Glucocorticoid receptor (Homo sapiens) (UniProt P04150). Kind of assay: qHTS assay for small molecule antagonists of glucocorticoid receptor signaling (AID 588533; active means well fitted inhibition curve with a large enough effect in the signal ratio, with a control signal flat, not every such curve was filed as active; the % refers to the signal ratio). The method in brief:
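Antagonist-mode qHTS: compound titrations added to GRE-bla HeLa cells, then dexamethasone 2 nM final; 18 h, 37 C. CCF4 FRET fluorescence normalized to dexamethasone and DMSO; IC50 from Hill fit.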

Assay [19] has the same target. The assay can be described thus: qHTS assay for small molecule agonists of glucocorticoid receptor signaling (AID 588532; active means well fitted curve in the direction sought with a large enough effect in the signal ratio, with a control signal flat; the % refers to the signal ratio;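 further: 100% = dexamethasone at 0.1 µM and 0% = DMSO only wells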). The following applies: HeLa MMTV-bla, beta-lactamase ratio, agonist, 18 h; activation: stronger effect = higher value, percent of dexamethasone control, DMSO zero. The method in brief:
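MMTV-bla HeLa, beta-lactamase reporter; medium with 1% charcoal/dextran-stripped FBS; cpds up to 92 uM, 18 h, 37 C; CCF4 readout 460/530 nm; Hill fit → EC50, efficacy vs 0.1 uM dexamethasone = 100%.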

Results filed as inconclusive are left out. Activity calls are given as the source filed them. Unless noted, the call rests on the fitted dose curve; in most records, active means well fitted curve in the direction sought with a large enough effect; inconclusive means small, poorly fitted or top-dose-only effect, or another doubt; inactive means no such curve, though single readings can be large; an effect the other way counts as inactive or inconclusive.

Thyroid hormone receptor beta (Homo sapiens), sequence (P10828 whole entry, looked up): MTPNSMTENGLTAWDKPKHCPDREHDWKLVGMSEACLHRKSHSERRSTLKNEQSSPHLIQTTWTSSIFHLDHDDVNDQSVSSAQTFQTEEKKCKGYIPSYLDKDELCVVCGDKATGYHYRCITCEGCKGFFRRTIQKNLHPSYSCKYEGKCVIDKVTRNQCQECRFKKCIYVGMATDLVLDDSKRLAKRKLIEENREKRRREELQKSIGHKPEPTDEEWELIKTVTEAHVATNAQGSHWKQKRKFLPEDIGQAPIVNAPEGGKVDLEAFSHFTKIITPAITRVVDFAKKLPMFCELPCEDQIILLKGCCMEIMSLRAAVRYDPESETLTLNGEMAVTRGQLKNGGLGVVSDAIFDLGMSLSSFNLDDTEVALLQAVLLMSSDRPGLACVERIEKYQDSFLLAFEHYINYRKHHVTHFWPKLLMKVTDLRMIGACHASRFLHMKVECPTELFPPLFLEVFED
Retinoic acid receptor RXR-alpha (Homo sapiens), sequence (P19793 whole entry, looked up): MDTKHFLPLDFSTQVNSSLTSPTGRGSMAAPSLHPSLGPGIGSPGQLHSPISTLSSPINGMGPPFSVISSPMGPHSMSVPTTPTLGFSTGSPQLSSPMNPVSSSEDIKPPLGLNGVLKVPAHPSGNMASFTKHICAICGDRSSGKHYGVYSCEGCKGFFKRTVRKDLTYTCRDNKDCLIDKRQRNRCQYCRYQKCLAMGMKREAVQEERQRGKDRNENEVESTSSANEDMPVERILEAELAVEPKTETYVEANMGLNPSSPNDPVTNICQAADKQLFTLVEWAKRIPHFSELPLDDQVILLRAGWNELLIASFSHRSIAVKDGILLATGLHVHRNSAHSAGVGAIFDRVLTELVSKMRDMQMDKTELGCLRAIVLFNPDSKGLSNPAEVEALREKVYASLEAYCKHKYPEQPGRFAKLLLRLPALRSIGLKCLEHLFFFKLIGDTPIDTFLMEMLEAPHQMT
Peroxisome proliferator-activated receptor gamma (Homo sapiens), sequence (P37231 whole entry, looked up): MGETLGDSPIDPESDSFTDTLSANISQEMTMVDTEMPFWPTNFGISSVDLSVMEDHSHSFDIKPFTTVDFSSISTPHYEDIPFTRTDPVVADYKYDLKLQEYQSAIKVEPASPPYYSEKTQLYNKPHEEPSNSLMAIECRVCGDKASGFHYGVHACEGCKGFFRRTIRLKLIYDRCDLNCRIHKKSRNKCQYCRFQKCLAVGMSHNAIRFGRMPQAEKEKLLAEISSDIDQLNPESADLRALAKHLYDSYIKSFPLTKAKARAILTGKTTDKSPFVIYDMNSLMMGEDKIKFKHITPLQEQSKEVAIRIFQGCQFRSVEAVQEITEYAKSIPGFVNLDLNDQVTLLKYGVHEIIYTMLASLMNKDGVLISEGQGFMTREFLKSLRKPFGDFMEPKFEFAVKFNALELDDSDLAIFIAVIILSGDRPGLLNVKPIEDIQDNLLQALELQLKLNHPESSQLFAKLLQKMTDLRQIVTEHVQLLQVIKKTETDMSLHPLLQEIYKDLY
Peroxisome proliferator-activated receptor alpha (Homo sapiens), sequence (Q07869 whole entry, looked up): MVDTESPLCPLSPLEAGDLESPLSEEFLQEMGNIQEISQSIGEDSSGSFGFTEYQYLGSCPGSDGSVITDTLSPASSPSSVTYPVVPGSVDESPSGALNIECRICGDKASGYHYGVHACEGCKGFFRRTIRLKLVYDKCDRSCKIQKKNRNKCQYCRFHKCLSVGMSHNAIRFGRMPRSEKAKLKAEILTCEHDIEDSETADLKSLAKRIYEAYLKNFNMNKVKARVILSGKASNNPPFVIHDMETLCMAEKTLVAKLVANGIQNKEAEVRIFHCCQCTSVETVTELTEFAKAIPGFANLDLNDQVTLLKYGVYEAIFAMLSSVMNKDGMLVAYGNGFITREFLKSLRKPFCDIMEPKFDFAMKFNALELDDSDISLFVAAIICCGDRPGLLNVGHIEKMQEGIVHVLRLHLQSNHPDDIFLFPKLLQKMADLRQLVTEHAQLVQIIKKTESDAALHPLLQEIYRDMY
Peroxisome proliferator-activated receptor delta (Homo sapiens), sequence (Q03181 whole entry, looked up): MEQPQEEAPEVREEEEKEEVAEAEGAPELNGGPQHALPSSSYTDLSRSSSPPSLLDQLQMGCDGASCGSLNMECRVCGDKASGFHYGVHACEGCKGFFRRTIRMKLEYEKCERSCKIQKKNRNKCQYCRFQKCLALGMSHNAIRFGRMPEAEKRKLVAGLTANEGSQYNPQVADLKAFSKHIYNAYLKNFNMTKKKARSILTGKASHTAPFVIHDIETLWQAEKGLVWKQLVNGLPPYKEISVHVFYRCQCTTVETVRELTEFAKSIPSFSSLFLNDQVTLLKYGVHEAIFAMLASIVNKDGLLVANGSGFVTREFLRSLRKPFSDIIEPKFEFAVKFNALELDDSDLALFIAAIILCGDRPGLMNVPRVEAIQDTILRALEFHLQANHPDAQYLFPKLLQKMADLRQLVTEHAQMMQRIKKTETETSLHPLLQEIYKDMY
Glucocorticoid receptor (Homo sapiens), sequence (P04150 whole entry, looked up): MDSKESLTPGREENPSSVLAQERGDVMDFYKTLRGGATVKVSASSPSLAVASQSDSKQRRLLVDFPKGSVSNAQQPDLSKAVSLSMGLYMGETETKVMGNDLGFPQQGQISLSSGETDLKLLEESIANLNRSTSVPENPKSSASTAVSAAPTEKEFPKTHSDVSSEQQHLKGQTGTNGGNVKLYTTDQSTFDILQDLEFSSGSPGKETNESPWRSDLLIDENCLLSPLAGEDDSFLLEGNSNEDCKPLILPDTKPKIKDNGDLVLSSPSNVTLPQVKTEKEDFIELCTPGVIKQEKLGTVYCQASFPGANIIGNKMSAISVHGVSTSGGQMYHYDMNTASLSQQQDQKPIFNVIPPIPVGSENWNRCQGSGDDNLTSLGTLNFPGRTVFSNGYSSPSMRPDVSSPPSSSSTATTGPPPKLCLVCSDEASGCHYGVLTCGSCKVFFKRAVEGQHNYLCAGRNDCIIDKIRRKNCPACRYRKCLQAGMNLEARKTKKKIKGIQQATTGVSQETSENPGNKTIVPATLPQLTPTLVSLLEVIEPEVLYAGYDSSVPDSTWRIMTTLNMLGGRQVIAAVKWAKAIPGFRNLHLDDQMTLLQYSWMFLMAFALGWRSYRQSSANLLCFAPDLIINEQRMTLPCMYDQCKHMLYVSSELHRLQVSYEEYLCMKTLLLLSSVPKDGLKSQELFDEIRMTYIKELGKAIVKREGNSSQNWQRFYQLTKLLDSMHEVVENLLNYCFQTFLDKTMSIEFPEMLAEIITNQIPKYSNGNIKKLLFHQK
Nuclear receptor subfamily 1 group I member 2 (Rattus norvegicus), sequence (Q9R1A7 whole entry, looked up): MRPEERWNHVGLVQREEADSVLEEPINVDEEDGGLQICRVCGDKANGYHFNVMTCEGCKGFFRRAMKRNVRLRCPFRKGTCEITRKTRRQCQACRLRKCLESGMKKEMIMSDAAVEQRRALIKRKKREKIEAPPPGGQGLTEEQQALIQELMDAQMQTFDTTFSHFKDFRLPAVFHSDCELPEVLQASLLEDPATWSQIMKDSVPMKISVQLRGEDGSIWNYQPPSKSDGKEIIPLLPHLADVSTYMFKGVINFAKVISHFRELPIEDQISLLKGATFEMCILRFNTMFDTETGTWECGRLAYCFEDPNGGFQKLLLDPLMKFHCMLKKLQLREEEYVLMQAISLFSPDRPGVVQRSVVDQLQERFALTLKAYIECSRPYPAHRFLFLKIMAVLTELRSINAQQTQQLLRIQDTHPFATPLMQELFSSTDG

For `CCCCOC(=O)c1ccccc1C(=O)O`, the max response is 23.7% in assay [1]; 2.69% in assay [6]; 0.528% (inactive) in assay [10]; 18.5% (inactive) in assay [12]; 6.89% (inactive) in assay [13]; -8.39% (inactive) in [14]. The Potency entry in [2], in [3], in assay [4], in assay [5] and in assay [11] was “inactive” in each case. Moreover, in assay [7], the activity change % (negative = inhibition) is 6.47% (inactive). The activation in [8] is -2.82% (inactive); in assay [9], -4.01% (inactive).
For `CCOP(=O)(OCC)OP(=O)(OCC)OCC`, in assay [15], the result was inactive. Besides, the max response in [1] was 14.8%; in [6], -3.28%; in assay [16], -9.63% (inactive); in assay [10] it was -1.23% (inactive); in [12], 5.73% (inactive); in assay [13] it was -8.91% (inactive). Further, the max response in assay [14] is 8.32% (inactive). For the same molecule, the Potency entry in [2], in assay [3], in assay [4] and in assay [17] was “inactive” in each case. In addition, the activity change % (negative = inhibition) in [7] is 15.3% (inactive). For the same molecule, the results for the activation in [8] and in assay [9] were -6.2% (inactive) and -0.108% (inactive), respectively.
In the case of `O=CNC(N1CCN(C(NC=O)C(Cl)(Cl)Cl)CC1)C(Cl)(Cl)Cl` (configuration not stated), the Potency entry in [18], in [2], in assay [3], in assay [4], in [5] and in assay [11] was “inactive” in each case. Moreover, in assay [17], the Potency result was “inactive”. Moreover, in assay [15], the outcome was inactive. Also, the max response was 26.2% in assay [1], -1.75% (inactive) in [10], -22.2% (inactive) in [12] and -20.2% (inactive) in assay [13]. Moreover, the activity change % (negative = inhibition) in assay [7] is -18.1% (inactive). The activation in assay [9] is 0.502% (inactive).
In the case of `CCOC(=O)COc1cc(-c2nn(C)c(OC(F)F)c2Cl)c(F)cc1Cl`, the values for the activation in assay [19] and in [8] were -3.65% (inactive) and -1.21% (inactive), respectively. The Potency result in assay [18], in assay [2], in [4], in assay [5], in [11] and in assay [17] was “inactive” throughout. The max response in [1] is 58.4%; in [6], 16.9%; in assay [16] it was -15.1% (inactive); in assay [10] it was -0.355% (inactive); in [12], 13.2% (inactive); in [14] it was 0.553% (inactive). Further, in [7], the activity change % (negative = inhibition) is 7.86% (inactive). For the same molecule, the Potency in [9] was 44.7 µM (active).
With `CC(C)=C[C@@H]1[C@@H](C(=O)OCN2C(=O)C3=C(CCCC3)C2=O)C1(C)C`, the results for the activation in assay [19], in [8] and in [9] were 11.7% (inactive), 11.9% (inactive) and -1.3% (inactive), respectively. The Potency result in assay [5] and in assay [11] was “inactive” throughout. In addition, the max response in [6] is -15.3%; in assay [16] it was 18% (inactive); in assay [12] it was -22.2% (inactive); in assay [13], -11.5% (inactive); in [14], 4.94% (inactive). The activity change % (negative = inhibition) in assay [7] is 7.01% (inactive).
`CCCCCCCCCCCCC1=C(OC(C)=O)C(=O)c2ccccc2C1=O`: the activation in [19] is -3.65% (inactive); in [9] it was 1.53% (inactive). In addition, the Potency in [8] is 11.2 µM (active). The Potency result in assay [11] is “inactive”. Moreover, the max response was -15.3% (inactive) in assay [12], -22.1% (inactive) in assay [13] and 0.383% (inactive) in assay [14].
